ALOX12 inh – inhibitors of human 12S-lipoxygenase ALOX12; P18054; purified 12hLO, xylenol orange hydroperoxide absorbance; Potency, µM (top dose mostly 108 µM), inactives show top-dose activity change, negative = inhibition, most hits filed as inhibitors; 580,000 tested, 1.1% active; also: % is scaled to controls: 0 for no effect and ±100 for the full control effect
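Purified human 12hLO at 150 nM in 25 mM Hepes, 0.01% Triton X-100, pH 7.0, preincubated 15 min at room temperature with compound. Reaction started with 40 uM arachidonic acid, 30 min at room temperature. Hydroperoxide measured by Fe-xylenol orange, 573/405 nm absorbance ratio.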
GLP1R ag – GLP-1 receptor (human) agonism; Potency, µM (series often up to 45.6 µM), inactives show at the top dose activation, most hits filed as activators; 380,000 tested, 0.007% active; AID 624172; HEK293 GLP-1R CRE-luciferase, luminescence, 4-6 h; cells express a hypersensitive GLP-1R form; also: % of control where 0% means no effect
Glioma ERSR ind – ER stress response induction in glioma; 420,000 tested, 0.02% active; U87-MG GRP78 promoter luciferase reporter, 16 h; Potency, µM, inactives show at the top dose activation, most hits filed as activators; also: series mostly up to about 76 µM; % of control where 0% means no effect; nearly all actives have a fitted effect of over 35% in size
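ERSR induction read as luciferase luminescence (Bright-Glo, 10 min at room temperature) in stably transfected human U87-MG glioma cells exposed to compounds for 16 h, using GRP78 as sensor.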
GLS inhibitor – glutaminase GLS (human) inhibition | GLS enzymatic activity, qHTS titration | Potency, µM (top dose mostly 45.5 µM), inactives show at the top dose activity change, negative = inhibition, actives largely listed as inhibitors | 410,000 tested, 0.21% active | AID 624170; also: % is scaled to controls: 0 for no effect and ±100 for the full control effect
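hKGA; 45 mM KH2PO4 pH 8.2 + 0.02% Tween-20; cpd via pin tool; 1 mM Gln soln; GluOx/HRP/Amplex Red; RT 30 min; fluor. t0 & final.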
PTHR1 ag – agonists of human PTHR1 parathyroid hormone receptor; Q03431; HEK293 GP2 PTHR1 cells, GloSensor cAMP luminescence, 1 h; Potency, µM (doses to about 115 µM), without a hit: top-dose activation, actives largely listed as activators; 410,000 tested, 0.075% active; AID 743266; also: nearly all actives have a fitted effect of over 55% in size
Target sequence (Q03431 whole entry, looked up): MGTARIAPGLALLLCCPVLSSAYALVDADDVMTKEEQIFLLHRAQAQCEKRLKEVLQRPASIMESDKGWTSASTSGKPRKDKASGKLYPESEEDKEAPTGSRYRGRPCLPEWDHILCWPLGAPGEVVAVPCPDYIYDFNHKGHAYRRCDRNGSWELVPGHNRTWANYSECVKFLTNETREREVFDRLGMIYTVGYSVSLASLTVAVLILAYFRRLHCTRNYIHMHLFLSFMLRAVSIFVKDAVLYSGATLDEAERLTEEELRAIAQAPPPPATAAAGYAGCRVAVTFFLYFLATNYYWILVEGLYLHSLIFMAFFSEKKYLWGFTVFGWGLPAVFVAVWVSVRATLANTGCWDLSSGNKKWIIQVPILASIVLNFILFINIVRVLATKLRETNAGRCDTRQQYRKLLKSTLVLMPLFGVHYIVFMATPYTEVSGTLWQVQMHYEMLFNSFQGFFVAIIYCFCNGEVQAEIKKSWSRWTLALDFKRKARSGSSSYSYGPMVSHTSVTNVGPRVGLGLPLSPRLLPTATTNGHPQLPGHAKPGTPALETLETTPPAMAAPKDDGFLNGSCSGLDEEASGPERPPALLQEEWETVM
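HEK-293-derived GP2 cells expressing PTHR1 and a GloSensor cAMP reporter, 3,000/well, plated overnight, given luciferin plus IBMX (each 0.5 mM as added) for 1 h at 37 °C, then compound for 1 h at 37 °C. Luminescence was read after 15 min at room temperature.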
GLP-1R inv ag – acts as inverse agonist at human GLP-1 receptor; P43220; HEK293 GLP-1R CRE-luciferase, luminescence, 24 h; GLP-1R form is constitutively active; Potency, µM (doses to about 38.3 µM), for the others: top-dose activity change, negative = inhibition, hits mostly inhibitors; 410,000 tested, 1.6% active; also: % is scaled to controls: 0 for no effect and ±100 for the full control effect; nearly all actives have a fitted effect of over 55% in size
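Inverse agonists were sought by their lowering of basal cAMP reporter luciferase output in HEK293 cells stably carrying constitutively active human GLP-1R, after 24 h compound treatment.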
Numbers without * were called inactive; i = inactive; ? = inconclusive; . = no result given; [ ] = dose if it differs, or a comment. A selection: hits, their analogues and other compounds. The true share with any hit is near 2.3%. Calls follow the shape of the dose curve; as a rule, active = well fitted curve in the direction sought with a large enough effect; inconclusive = small, poorly fitted or top-dose-only effect, or another doubt; inactive = no such curve, though single readings can be large; an effect the other way counts as inactive or inconclusive. Potency is read from the fitted curve at half-maximal effect.

SMILES	ALOX12 inh	GLP1R ag	Glioma ERSR ind	GLS inhibitor	PTHR1 ag	GLP-1R inv ag
CN1CCN(c2ncc3nc(-c4ccccc4)c(=O)n(Cc4ccc(F)cc4)c3n2)CC1	35µM*	.	-4%	.	.	.
O=C1NC(=O)/C(=C/c2ccc(N3CCOCC3)o2)N1	?	6%	0%	-10%	25%	12%
CNC(=O)NC(=O)C(C)N(C)CCCCc1ccccc1 (configuration not stated)	4%	.	.	.	.	.
CCc1ccc(N(C(=O)c2ccco2)C(C(=O)NC2CCCC2)c2ccco2)cc1 (configuration not stated)	-10%	-3%	2%	1%	i	10µM*
O=C(CCSCc1cccc(Cl)c1)NCCC1=CCCCC1	-22%	3%	-2%	-13%	i	10µM*
COC(c1ccccc1)c1nnc(CCC(=O)N(C)CCOc2ccccc2)o1 (configuration not stated)	-1%	6%	1%	-6%	-20%	?
Cc1ccc(NC(=O)NCc2cccn2C)cc1C	7%	21%	0%	7.1µM*	i	-14%
CC(=O)O	-3%	.	.	.	.	.
COc1ccc(C(=O)NC(=S)Nc2cccc3cc(O)ccc23)cc1OC	10µM*	18%	-3%	-4%	i	?
Cc1ccc(-c2nc(-c3ccccn3)no2)cc1Cl	7%	-6%	-13%	3%	i	1.6µM*
O=C(c1cccnc1)N1CC(Oc2ccc(-c3noc(-c4ccccc4)n3)cc2)C1	36%	.	.	.	.	.
CCCCn1cnc2c1c(=O)[nH]c(=O)n2CCC	-24%	.	.	.	.	.
COc1ccc(-c2nc(SCC(=O)NC3CCCC3)c(-c3ccc(F)cc3)[nH]2)cc1	-12%	.	-2%	-11%	i	?
CC(C)N1CCc2c(sc(N)c2C#N)C1	71%	-3%	-2%	14µM*	i	6%
Fc1ccc(N/N=C/c2ccncc2)c(F)c1	?	10%	5%	13%	-16%	1.4µM*
COCCCNC(=O)c1nc(-c2ccc3[nH]ccc3c2)no1	-39%	.	.	.	.	.
CCCCn1cnc2c1c(=O)n(CC(=O)Nc1ccccc1OC)c(=O)n2CCCC	-8%	.	.	.	.	.
Nc1ccccc1SCc1csc(-c2ccc(Cl)cc2)n1	?	21%	12%	3%	-47%	10µM*
O[C@H]1CN(Cc2cccs2)[C@@H](c2ccccc2)C[C@@H]1n1cc(-c2ccc(F)cc2)nn1	-11%	-5%	-3%	9%	0%	10µM*
CN1CCN(CCCN2c3ccccc3Sc3ccc(Cl)cc32)CC1	?	5%	-6%	38%	23%	?
CC(C)n1cc(/C=C2\NC(=O)N(c3cccc(Cl)c3)C2=O)c2ccccc21	-14%	-15%	-4%	-6%	25%[57.5 µM]	4µM*
Cc1ccc(-c2nc3cc(NC(=O)c4cc5ccccc5o4)ccc3o2)cc1Cl	2%	.	-1%	-3%	i	4%
O=C(CCc1nc(CSc2n[nH]c(-c3cccc(F)c3)n2)no1)Nc1cccc2ccccc12	-15%	.	.	.	.	.
COc1ccc2c(ccn2CC(=O)NCC2CCC(C(=O)O)CC2)c1 (configuration not stated)	-27%	.	.	.	.	.
Cc1cc(NS(=O)(=O)c2ccc(NC(=S)NCc3ccccc3)cc2)no1	45µM*	7%	-4%	-1%	-6%	4%
Cc1cc(=O)oc2c(O)c(O)ccc12	-30%	6%	28µM*	?	1%	4%
Fc1cccc(/C=C2\CCCC3=C2NC(=S)NC3c2cccc(F)c2)c1 (configuration not stated)	?	-5%	-2%	1%	-46%	10µM*
Cc1ccc(OCC(=O)Nc2ccc3c(C)cc(=O)oc3c2)cc1C	5%	.	.	.	.	.
CCCn1c(-c2ccc(Cl)cc2)nc2c(=O)n(C)c(=O)[nH]c21	4%	.	.	.	.	.

Screening data (PubChem)
